In ChEMBL document CHEMBL4296182, “CO-ADD screening of NIH NCI Diversity Set V”:

System: Staphylococcus aureus
Assay: Antibacterial activity against Staphylococcus aureus MRSA ATCC 43300 (CO-ADD:GP_020); MIC in CAMBH media using NBS plates, by Resazurin F(560/590)
Format: functional
Details: Concentration 20 uM, ASSAY_TEST Inhibition of Bacterial Growth, detection method Resazurin, Fluorescence (ex560/em590), MEDIA CAMHB, plate type 384well, CORNING #3640, time 18 hr

SMILES	Inhibition [%]
O=[N+]([O-])c1cc(-c2ccc([As](=O)(O)O)cc2)ccc1[As](=O)(O)O	16.49
O=P(Oc1ccccc1)(Oc1ccccc1)c1ccccc1	1.14
Cc1ccccc1-n1c(/C=C\c2ccccn2)nc2ccccc2c1=O	-4.95
CSc1nc(=O)c(/N=N/c2ccc([As](=O)(O)O)cc2)c(N)[nH]1	-2.85
COc1ccc2c(c1)C13CCN(C)C(C2)C1CCC1(C3)OCCO1 (configuration not stated)	-3.64
CCCC(=O)N(C)C1=Nc2ccc(Cl)cc2C(c2ccccc2)=[N+]([O-])C1	11.96
O=P(OC1=CCCCC1)(c1ccccc1)c1ccccc1	2.77
O=C(Nc1ccc(F)cc1)Oc1cccnc1O	10.32
CC(C)(C)c1cc(C=C(C#N)C#N)cc(C(C)(C)C)c1O [TYRPHOSTIN A9]	-5.13
SC1=NC2(CCCCC2)NC12CCCCC2	8.84
Cc1ncc([N+](=O)[O-])n1CCOC(N)=O [BAMNIDAZOLE]	2.14
C=CCNC(=S)Nc1ccc(OC(=O)Nc2ccc(Cl)c(Cl)c2)cc1	9.35
CC(C)CC(NC=O)C(=O)O.COc1cc2c(cc1OC)C13CCN4CC5=CCOC6CC(=O)N2C1C6C5CC43 (configuration not stated)	7.19
CN(C)C1CCc2[nH]c3c(F)cc(F)cc3c2C1 (configuration not stated) [FLUCINDOLE]	8.89
C1CC2NCCC3NCCC(N1)N32 (configuration not stated)	9.55
CCN1CCc2ccccc2C1	13.64

SMILES	Inhibition [%]
c1ccc(C2NCCc3[nH]cnc32)cc1 (configuration not stated)	1.04
CN(C)P(=O)(N(C)C)N1CC1	13.5
O=C1/C(=C\c2ccccc2)C2OCC=C3CN4CCC56c7ccccc7N1C5C2C3CC46 (configuration not stated)	33.46
CN1CCN(c2nc(N)c(Br)c(Cl)n2)CC1	8.04
FCCN(CCF)c1cccc(Cl)c1	3.32
CN1CCC(c2c[nH]c3ccccc23)C1 (configuration not stated)	10.13
CCN1CC2C3CCC(C)(O3)C2C1 (configuration not stated)	2.81
COc1ccc(CCNC2(C#N)CCCCC2)cc1OC	2.96
COc1ccc2c(c1O)[C@]13CCN(C)[C@H](C2)[C@@H]1CCC(=O)C3	-1.15
COc1ccc2c(c1)NP(=S)(Oc1ccccc1)N2 (configuration not stated)	-0.02
O=C1C[C@@H]2OCC=C3C[N+]4([O-])CC[C@]56c7ccccc7N1[C@H]5[C@H]2[C@H]3C[C@@H]64 (some centres not stated)	-3.57
NC=C1C(=O)N(c2ccccc2)C(=O)N(c2ccccc2)C1=O	-9.39
CN1CCCC1c1ccc(O)nc1 (configuration not stated)	23.44
C[C@H]1[C@H](C)N1CC(O)Cn1ccnc1[N+](=O)[O-] (some centres not stated)	3.93
C[C@H]1CC[C@H]2NCCN[C@H]2C1	3.35
Cc1ccccc1NC(=O)Oc1cccc(OC(=O)c2ccccc2)c1	23.15
